This is one part of a sample in which hits are shown more often than they occur.
VHR inh color: VHR1 phosphatase inhibitors, primary screen, biochemical, colorimetric, HTS | Dual specificity protein phosphatase 3 (Homo sapiens), P51452 | recombinant VHR phosphatase, colorimetric substrate read-out | inhibition, % at 20 µM | 0.7% of 50,000 active | AID 1992, 2009; in the data active = inhibition above about 60%
Target sequence (P51452 whole entry, looked up): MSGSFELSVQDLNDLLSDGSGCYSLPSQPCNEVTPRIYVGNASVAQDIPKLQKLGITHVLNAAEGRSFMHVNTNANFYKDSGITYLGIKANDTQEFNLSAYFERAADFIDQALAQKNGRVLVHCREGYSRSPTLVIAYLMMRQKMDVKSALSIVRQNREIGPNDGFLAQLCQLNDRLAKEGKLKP
* = called active by the depositor.

SMILES | VHR inh color
COc1cc(C2CC(=O)Nc3c2ccc2ccccc32)cc(OC)c1OC(C)=O (stereo unspecified) | 2.2
Cc1ccccc1C(=O)NN1C(=O)/C(=C\c2ccncc2)SC1=S | -7.2
O=C1N/C(=N\N=C\c2ccccc2F)SC1Cc1ccccc1[N+](=O)[O-] (stereo unspecified) | -27.0
Cc1ccc(/C=N/N=C2\NC(=O)C(C)S2)cc1 (stereo unspecified) | -0.9
O=C(Nc1ccc(Cl)c([N+](=O)[O-])c1)C(c1ccccc1)c1ccccc1 | -11.0
O=C1NN(c2ccccc2)C(=O)/C1=C\C=C\c1ccccc1 | -68.0
COC(=O)c1c(N)sc2c1CCCCCC2 | -12.9
O=C(O)C1C2CCC(C2)C1C(=O)Nc1nncs1 (stereo unspecified) | -8.9
O=C1NN(c2ccccc2)C(=O)/C1=C/c1ccc(-c2ccccc2)o1 | 110.9*
CC(=O)C1=C(O)CC(C)(C)CC1=Nc1ccccc1O | 9.3
CC1=C(C(=O)Nc2ccccc2C)C(c2ccc(C)cc2)NC(=O)N1 (stereo unspecified) | 100.1
O=[N+]([O-])c1ccc2c(c1)C1C=CCC1C(c1ccc(Cl)cc1)N2 (stereo unspecified) | -7.8
CCOc1ccc(/C=C2\C(=O)NC(=O)N(c3ccc(C)cc3)C2=O)cc1Cl | -20.3
CC(C)(C)c1cc(Br)ccc1OCC(=O)Nc1ccccc1Cl | -11.2
Cc1ccc(S(=O)(=O)/N=C(/NC(=S)N2CCOCC2)c2ccccc2)cc1 | -19.8
Cc1ccc(NC(=O)C2C3C4CCC(C4)C23)cc1 (stereo unspecified) | -22.2
O=C(Nc1ccc(Br)cc1)C1C2C3CCC(C3)C12 (stereo unspecified) | -9.1
CCC(=O)N1c2ccccc2NC2=C(C(=O)CC(c3ccccc3)C2)C1c1ccc(OC)cc1 (stereo unspecified) | 102.6*
CC1CCc2c(sc(NC(=O)c3cccc(C(=O)O)c3)c2C(N)=O)C1 (stereo unspecified) | 78.1*
O=C(O)C1Nc2c(C(=O)N3CCCC3)cccc2C2C=CCC12 (stereo unspecified) | -1.2
COc1ccc(N2C(=O)/C(=C/c3ccc(I)o3)C(=O)NC2=S)cc1 | 91.6*
COc1ccc(NC(=O)C2C3CCC4C(CCC32)C4(Cl)Cl)cc1 (stereo unspecified) | -10.7
N#CCOc1ccccc1/C=C/c1[nH]c(=O)[nH]c(=O)c1[N+](=O)[O-] | 0.7
COc1ccc(NC(=O)c2ccc(I)cc2)c(OC)c1 | -8.7
COC(=O)c1c(-c2cccc(C)c2)csc1N | 93.6*
SMILES | VHR inh color
Cc1ccc(-c2nc3sc4c(c3c(=O)o2)CCCCC4)cc1 | -4.6
Cc1cc(NC(=O)/C=C/C(=O)O)ccc1NC(=O)c1cccs1 | -5.1
Cc1cc(/C=N/Nc2ccc([N+](=O)[O-])cn2)c(C)n1-c1ccc(F)cc1 | 87.4*
Cc1ccccc1C(=O)NN1C(=O)/C(=C\c2cccs2)SC1=S | -5.3
Cn1c(=O)n(C)c2cc(/C=C3/C(=O)NN(c4ccccc4)C3=O)ccc21 | -19.3
COc1ccc(N2C(=O)/C(=C/c3cc(C)n(-c4ccccc4)c3C)C(=O)NC2=S)cc1 | 89.1
COc1ccc(N2C(=O)NC(=O)/C(=C/c3ccc(-c4ccc(C(=O)O)cc4)o3)C2=O)cc1 | 45.9
O=C(Cc1ccccc1)N1N=C(c2ccccc2)CC1(O)C(F)(F)F (stereo unspecified) | -0.5
COc1cc(C(=O)Nc2c(C(C)C)cccc2C(C)C)cc(OC)c1OC | -5.8
NC(=O)c1c(N)sc2c1CCCCCCCCCC2 | 100.4*
COc1cc(C2CC(=O)Nc3c2ccc2ccccc32)cc(Br)c1OC (stereo unspecified) | 102.9*
CCOC(=O)c1c(NC(=O)c2cccc(OC)c2)sc(C(=O)Nc2ccccc2OC)c1C | 1.3
Cc1cccc(C)c1NC(=O)c1ccc(C2SCC(=O)N2Cc2ccccc2)cc1 (stereo unspecified) | 10.8
C(=NCCCN1CCOCC1)c1c[nH]c2ccccc12 | 1.6
O=C1CC(c2ccccc2)CC2=C1C(c1ccc(F)c(Br)c1)Nc1ccccc1N2 (stereo unspecified) | -5.7
COc1ccc2c(c1OC)C(=O)N(c1nc(-c3ccccc3)c(C(=O)c3ccccc3)s1)C2=O | 13.3
CCCCOC(=O)c1ccc(NC(=O)CSc2nnc(N)s2)cc1 | -0.3
CCOC(=O)c1c(NC(=O)c2cc(OC)c(OC)c(OC)c2)sc(C)c1C | -0.3
COc1ccc(C2CC(=O)C3=C(C2)Nc2ccccc2NC3c2ccc(SC)cc2)cc1OC (stereo unspecified) | 43.0
Cn1c(=O)c(N2CCOCC2)c2c3c(cccc31)C(=O)c1ccccc1-2 | 12.6
CCCCOC(=O)c1ccc(NC(C)=O)cc1 | -13.6
CCOc1ccc(N(CC(=O)NCC(C)c2ccccc2)S(=O)(=O)c2ccccc2)cc1 (stereo unspecified) | -5.8
O=C1C=CC(=O)C(c2cc(Cl)ccc2Cl)=C1 | 90.2
Cc1cc2c(cc1C)CSC(c1cccc([N+](=O)[O-])c1)SC2 | -16.9
Cc1ccc(N(CC(=O)NC2CCCC2)S(=O)(=O)c2ccc(F)cc2)cc1 | -35.2
SMILES | VHR inh color
Cc1cc(C)c(NC(=O)C2C3CCC4C(CCC32)C4(Cl)Cl)c(C)c1 (stereo unspecified) | 102.6*
COC(=O)COc1ccc(/C=C2\C(=O)C(C(=O)OC)=C(C)N2c2cc(C)cc(C)c2)cc1 | 10.1
CCN1C(=O)/C(=C\c2ccc(C)cc2)SC1=S | -11.7
CC(=O)c1c(C)nn2c3ccccc3n(C)c12 | -40.7
COC(=O)Cc1nc2sc3c(c2c(=O)n1Cc1ccccc1)CCC(C(C)(C)C)C3 (stereo unspecified) | -4.5
CCOC(=O)C1=C(C)N=c2s/c(=C\c3ccc(OC)cc3OC)c(=O)n2C1/C=C/c1ccccc1 (stereo unspecified) | -10.7
O=C(Nc1ccc(C(=O)Nc2ccc(Cl)cc2)cc1)c1ccccc1 | 9.4
COc1ccc(C2CC(=O)C3=C(C2)Nc2ccccc2NC3c2ccncc2)cc1OC (stereo unspecified) | 6.8
O=C1NC(=O)/C(=C\c2ccc(O)c(Br)c2)S1 | -1.6
COc1ccc(C(=O)Nc2sc(C(=O)OC(C)C)c(C)c2C(=O)OC(C)C)cc1OC | -7.4
C(=N\n1cnnc1)/c1ccc(OCCOc2ccc(C3CCCCC3)cc2)cc1 | 105.7*
CCc1cc(C)cc(OCCOc2ccc(/C=N/n3cnnc3)cc2)c1 | 46.4
CCOc1ccccc1NC(=O)c1ccccc1 | -15.2
CCOC(=O)c1c(N)sc(C(=O)Nc2ccccc2OC)c1C | 13.0
Cn1c(=O)c2c([nH]c(=S)n2Cc2ccccc2Cl)n(C)c1=O | 95.4*
Cc1ccc(C)c(NC(=O)C2C3C4CCC(C4)C23)c1 (stereo unspecified) | 1.1
Cc1ccccc1NC(=O)c1c(NC(=O)c2ccc([N+](=O)[O-])cc2)sc2c1CCCC2 | -14.7
COc1ccc(C2CC(=O)Nc3c2cc(Br)c2ccccc32)c(OC)c1 (stereo unspecified) | 111.6*

Compound activity as filed in PubChem.
